Test results as given in PubChem BioAssay (NCI).
Compounds without any hit were thinned out: in the full panel of roughly 83,000, 20% have a hit.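 Testing used 96-well plates and a 48-hour single-concentration exposure. Example: -40 means 40% of the starting cells died.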 A number with no mark means an inactive call. The source made the active and inactive calls. The calls were made as follows: active = growth percent below 10; inactive = the rest.

System: K-562 leukemia
Experiment: NCI-60 one-dose screen, 48 h (100 = growth as untreated, 0 = no growth, -100 = all killed)
Conditions: 10 µM

| SMILES | growth |
| --- | --- |
| COc1cccc(C2C(C#N)=C(N)Oc3cc(N)ccc32)c1 (stereo not drawn) | 11.9% |
| COc1cc(/C=C/c2cc(/C=C/c3ccc(O)c(OC)c3)[nH]c(=O)n2)ccc1O | 42% |
| COc1ccc2nc(-c3ccc(Cl)cc3)cc(-c3nnc(SC/C(=N\O)c4ccccc4)n3-c3ccccc3)c2c1 | 59% |
| CCOC(=O)CN(c1sc(C)c(C)c1C(=O)OCC)S(=O)(=O)c1ccc(C)cc1 | 103% |
| COc1ccc(/C=C2/SC(=S)NC2=O)c(OC)c1OC | 84% |
| CC(C)(C)OC(=O)N1CCc2c(sc3ncnc(N/N=C/c4ccccc4Br)c23)C1 | 15.9% |
| NC(CSC(c1ccccc1)(c1ccccc1)c1cccc2ccccc12)C(=O)O (stereo not drawn) | 103% |
| CN(C)CCCOc1ccccc1NC1=C(Cl)C(=O)C(Nc2ccccc2OCCCN(C)C)=C(Cl)C1=O | -25.3% (active) |
| NS(=O)(=O)c1ccc(Br)cc1 | 109% |
| CN(C)CCCOc1ccc(NC2=C(Cl)C(=O)C(Nc3ccc(OCCCN(C)C)cc3)=C(Cl)C2=O)cc1 | -11.7% (active) |
| COc1ccc(-c2n[nH]nc2-c2cc(OC)c3c(c2OC)OCO3)cc1 | 10.7% |
| C=CCn1c(SCC(=O)Nc2ccc(C(=O)/C=C/c3cc(OC)c(OC)c(OC)c3)cc2)nnc1-c1cc(-c2ccc(Cl)cc2)nc2ccccc12 | 75.9% |
| COc1ccc(C2=Cn3c(CCC(=O)c4nc5ccccc5[nH]4)nnc3SC2)cc1 | 3.14% (active) |
| CCN1CCN(CCC(=O)Nc2cccc(-n3cc(-c4ccncc4)c(-c4ccc(Cl)c(OC)c4)n3)c2)CC1 | -34% (active) |
| N#CCc1csc(Cc2ccccc2)n1 | 103% |
| Cc1[nH]c2ccccc2c1/C=N/Nc1ncnc2sc3c(c12)CCN(CC(=O)OC(C)(C)C)C3 | 22.3% |
| CCCc1cn(CC(=O)Nc2nc3ccccc3s2)nn1 | 106% |
| C/C=C/CSC(C)(C)C(=O)NC | 110% |
| Cc1ccc(Cl)cc1NC(=O)CCl | 39% |
| CCOC(=O)c1cc(C(=O)c2ccc(OC)c(OC)c2)n2c1ccc1ccc3cccnc3c12 | 14.7% |
| Cc1c(Cl)cccc1NC(=O)CCCl | 88.2% |
| Cc1ccc(NCCNCC(C)(C)O)c2c(=O)c3ccc(Cl)cc3sc12 | -63.1% (active) |
| OCC1OC(n2cnc3c(NCc4ccco4)ncnc32)C(O)C1O (stereo not drawn) | 33% |
| NS(=O)(=O)Oc1ccc(NC(=O)C2CCCCCC2)cc1 | 96.1% |
| COc1cc(-c2nn(-c3ccc(NC(=O)NCCNS(=O)(=O)c4ccc(F)cc4)cc3)cc2-c2ccncc2)ccc1Cl | 2.45% (active) |
| NS(=O)(=O)Oc1ccc2c(ccn2C(=O)C23CC4CC(CC(C4)C2)C3)c1 | 101% |
| COc1ccc(-c2cc(-c3ccc(Cl)cc3)nc(SCCCC(=O)NO)n2)cc1 | 7.35% (active) |
| Nc1cc(Br)c(-c2nn3c(CCC(=O)c4nc5ccccc5[nH]4)nnc3s2)c(Br)c1 | 7.05% (active) |
